Out of some 210,000 compounds screened, about 5,900 (2.8%) were called active. A call without a number means that no potency is given here. About 5% were inconclusive and are not listed. Calls follow the shape of the dose curve; as a rule, active = well fitted activation curve with a large enough effect; inconclusive = small, poorly fitted or top-dose-only effect; inactive = no such curve, though single readings can be large or run the other way. Many of the other results were omitted from the sample, so actives are more common in it than they were.
Experiment: qHTS Assay for Enhancers of SMN2 Splice Variant Expression; also: nearly all actives have a fitted effect of over 55% in size
Conditions: HEK293 SMN2-luciferase splicing reporter, luminescence, 30-36 h; series mostly up to 46.1 µM
How it was run: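 HEK293 cells carry an SMN2 minigene-luciferase reporter in which exon 7 inclusion puts luciferase in frame. Cells were seeded at 2000 cells/well, attached for 10-12 hours, then exposed to compounds for 30-36 hours at 37C before ONE-Glo luminescence.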
Potency is read from the fitted curve at half-maximal effect.

Row | SMILES | Potency
1 | COc1ccc(C(=O)Cc2cnn(-c3ccccc3)c2)c(O)c1 | 17.8 µM (active)
2 | CC(C)Cn1c(C2CC(=O)N(c3ccccc3Cl)C2)nc2ccccc21 (centres undefined) | inactive
3 | Cc1nn(C(=O)c2ccoc2C)c(N)c1-c1ccccc1 | 12.6 µM (active)
4 | NCCC(=O)c1ccccc1N | inactive
5 | O=C(C1CCCN(S(=O)(=O)c2cccc3nonc23)C1)N1CCN(c2ccccc2F)CC1 (centres undefined) | inactive
6 | Cc1ccc(S(=O)(=O)NCC(=O)N(CC(=O)NC(C)(C)C)Cc2cccs2)cc1 | inactive
7 | Cc1cccc(N(CC(=O)N=Nc2c(O)[nH]c3ccccc23)S(C)(=O)=O)c1C | inactive
8 | CC(C)(C)c1ccc(C(=O)N2CCC(c3nc(-c4ccc(S(=O)(=O)N5CCCC5)cc4)no3)CC2)cc1 | inactive
9 | COc1ccc(/C=C/C(=O)Nc2cccnc2)cc1OC | inactive
10 | CCOC(=O)c1ccc(-c2ccc(C(=O)Nc3cccnc3)o2)cc1 | 6.31 µM (active)
11 | C/C(=N\NC(=O)OC(C)(C)C)c1ccc[nH]1 | 12.6 µM (active)
12 | COc1ccc(N2CCN(C(=O)C3CCCN(C(=O)c4cc5sccc5n4C)C3)CC2)cc1 (centres undefined) | inactive
13 | Cc1cccc2c1-c1sc(C(=O)Nc3ccc(F)cc3F)cc1CO2 | inactive
14 | CCCCOc1ccc(CN2C(=O)C(=O)c3cc(Br)cc(C)c32)cc1OC | inactive
15 | COc1cccc(OCC(=O)NNC(=O)c2cnccn2)c1 | inactive
16 | COc1ccc(-n2nc(C(=O)NCCc3ccc(Cl)cc3)c3c4ccccc4n(C)c3c2=O)cc1Cl | inactive
17 | CC(=O)C1C(c2ccc(Cl)cc2)NC(=O)NC1(O)C(F)(F)F (centres undefined) | inactive
18 | Cc1ccc(C(=O)Cn2cccn2)cc1 | inactive
19 | O=C(Nc1nc2ccc(S(=O)(=O)N3CCCC3)cc2s1)C1CCCO1 (centres undefined) | inactive
20 | CCN1CCc2nc3sc(C(=O)Nc4ccccc4OC(F)(F)F)c(N)c3cc2C1 | inactive
21 | COc1ccc(CNC(=O)c2ccc(NC(=O)N3CC4CCCN4c4ccccc43)cc2)cc1 (centres undefined) | inactive
22 | COC(=O)CSc1nccc(-c2cccs2)n1 | inactive
23 | C/C(=N\Nc1ncc(Cl)cc1Cl)c1ccc(S(=O)(=O)NCc2ccco2)cc1 | 12.6 µM (active)
24 | CCOC(=O)c1ccccc1NC(=O)CCc1c(C)nc2c(c1C)c(=O)n(C)c(=O)n2C | inactive
25 | O=C(NNC(=O)c1ccc(Cl)cc1Cl)c1cccs1 | 12.6 µM (active)
26 | Cc1n[nH]c(C)c1S(=O)(=O)N1CCCC(C(=O)Nc2ccc(Br)cc2)C1 (centres undefined) | inactive
27 | Cc1sc2ncn(CC(=O)N3CCN(c4ccc(F)cc4)CC3)c(=O)c2c1S(=O)(=O)N1CCN(c2ncccn2)CC1 | inactive
28 | CS(=O)(=O)c1ccc2c(c1)SC1=NC(=O)/C(=C/c3ccco3)C(=N)N12 | inactive
29 | CCc1nc2nc(C)cc(Nc3ccc(F)c(Cl)c3)n2n1 | inactive

From PubChem BioAssay AID1458 (National Center for Advancing Translational Sciences (NCATS), 2008)
